Assay [1] is described as follows: small molecules captured by biotinylated probe aFSTL3 – biochemical, small-molecule microarray, fluorescence 635/667, stem cell growth factor project, primary screen (AID 1064).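 Further: measures binding of the biotinylated anti-FSTL3 antibody to printed compounds.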 To be noted: higher = more signal.
The nature of assay [2]: binders from COS7 lysate, DM2A8 probe, primary screen, torsin A project, cell lysate, small-molecule microarray, fluorescence 635/667 (AID 1065). To be noted: higher = more signal, COS7 lysate expressing mutant human TOR1A.
Assay [3] can be described thus: small molecules captured by biotinylated probe aFGF2 – biochemical, small-molecule microarray, fluorescence 635/667, stem cell growth factor project, primary screen (AID 1067).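 Further: measures binding of biotinylated aFGF2 protein to printed compounds on slides; z-score merges feature fluorescence and signal-to-noise across triplicate slides.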 To be noted: higher = more signal.
The nature of assay [4]: small molecules captured by biotinylated probe aFGF10 – biochemical, small-molecule microarray, fluorescence 635/667, stem cell growth factor project, primary screen (AID 1071).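 Further: score merges 667 nm spot intensity and signal to noise from triplicate slides.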 Particulars: higher = more signal.
The target in assay [5] is Neurogenic locus notch homolog protein 2 (Homo sapiens) (UniProt Q04721). As to the kind of experiment: small molecules binding Notch2 protein – biochemical, small-molecule microarray, 635 nm fluorescence, stem cell growth factors, primary screen (AID 1073). To be noted: higher = more signal.
Chain of Neurogenic locus notch homolog protein 2 (Homo sapiens) (Q04721 whole entry, looked up, canonical isoform): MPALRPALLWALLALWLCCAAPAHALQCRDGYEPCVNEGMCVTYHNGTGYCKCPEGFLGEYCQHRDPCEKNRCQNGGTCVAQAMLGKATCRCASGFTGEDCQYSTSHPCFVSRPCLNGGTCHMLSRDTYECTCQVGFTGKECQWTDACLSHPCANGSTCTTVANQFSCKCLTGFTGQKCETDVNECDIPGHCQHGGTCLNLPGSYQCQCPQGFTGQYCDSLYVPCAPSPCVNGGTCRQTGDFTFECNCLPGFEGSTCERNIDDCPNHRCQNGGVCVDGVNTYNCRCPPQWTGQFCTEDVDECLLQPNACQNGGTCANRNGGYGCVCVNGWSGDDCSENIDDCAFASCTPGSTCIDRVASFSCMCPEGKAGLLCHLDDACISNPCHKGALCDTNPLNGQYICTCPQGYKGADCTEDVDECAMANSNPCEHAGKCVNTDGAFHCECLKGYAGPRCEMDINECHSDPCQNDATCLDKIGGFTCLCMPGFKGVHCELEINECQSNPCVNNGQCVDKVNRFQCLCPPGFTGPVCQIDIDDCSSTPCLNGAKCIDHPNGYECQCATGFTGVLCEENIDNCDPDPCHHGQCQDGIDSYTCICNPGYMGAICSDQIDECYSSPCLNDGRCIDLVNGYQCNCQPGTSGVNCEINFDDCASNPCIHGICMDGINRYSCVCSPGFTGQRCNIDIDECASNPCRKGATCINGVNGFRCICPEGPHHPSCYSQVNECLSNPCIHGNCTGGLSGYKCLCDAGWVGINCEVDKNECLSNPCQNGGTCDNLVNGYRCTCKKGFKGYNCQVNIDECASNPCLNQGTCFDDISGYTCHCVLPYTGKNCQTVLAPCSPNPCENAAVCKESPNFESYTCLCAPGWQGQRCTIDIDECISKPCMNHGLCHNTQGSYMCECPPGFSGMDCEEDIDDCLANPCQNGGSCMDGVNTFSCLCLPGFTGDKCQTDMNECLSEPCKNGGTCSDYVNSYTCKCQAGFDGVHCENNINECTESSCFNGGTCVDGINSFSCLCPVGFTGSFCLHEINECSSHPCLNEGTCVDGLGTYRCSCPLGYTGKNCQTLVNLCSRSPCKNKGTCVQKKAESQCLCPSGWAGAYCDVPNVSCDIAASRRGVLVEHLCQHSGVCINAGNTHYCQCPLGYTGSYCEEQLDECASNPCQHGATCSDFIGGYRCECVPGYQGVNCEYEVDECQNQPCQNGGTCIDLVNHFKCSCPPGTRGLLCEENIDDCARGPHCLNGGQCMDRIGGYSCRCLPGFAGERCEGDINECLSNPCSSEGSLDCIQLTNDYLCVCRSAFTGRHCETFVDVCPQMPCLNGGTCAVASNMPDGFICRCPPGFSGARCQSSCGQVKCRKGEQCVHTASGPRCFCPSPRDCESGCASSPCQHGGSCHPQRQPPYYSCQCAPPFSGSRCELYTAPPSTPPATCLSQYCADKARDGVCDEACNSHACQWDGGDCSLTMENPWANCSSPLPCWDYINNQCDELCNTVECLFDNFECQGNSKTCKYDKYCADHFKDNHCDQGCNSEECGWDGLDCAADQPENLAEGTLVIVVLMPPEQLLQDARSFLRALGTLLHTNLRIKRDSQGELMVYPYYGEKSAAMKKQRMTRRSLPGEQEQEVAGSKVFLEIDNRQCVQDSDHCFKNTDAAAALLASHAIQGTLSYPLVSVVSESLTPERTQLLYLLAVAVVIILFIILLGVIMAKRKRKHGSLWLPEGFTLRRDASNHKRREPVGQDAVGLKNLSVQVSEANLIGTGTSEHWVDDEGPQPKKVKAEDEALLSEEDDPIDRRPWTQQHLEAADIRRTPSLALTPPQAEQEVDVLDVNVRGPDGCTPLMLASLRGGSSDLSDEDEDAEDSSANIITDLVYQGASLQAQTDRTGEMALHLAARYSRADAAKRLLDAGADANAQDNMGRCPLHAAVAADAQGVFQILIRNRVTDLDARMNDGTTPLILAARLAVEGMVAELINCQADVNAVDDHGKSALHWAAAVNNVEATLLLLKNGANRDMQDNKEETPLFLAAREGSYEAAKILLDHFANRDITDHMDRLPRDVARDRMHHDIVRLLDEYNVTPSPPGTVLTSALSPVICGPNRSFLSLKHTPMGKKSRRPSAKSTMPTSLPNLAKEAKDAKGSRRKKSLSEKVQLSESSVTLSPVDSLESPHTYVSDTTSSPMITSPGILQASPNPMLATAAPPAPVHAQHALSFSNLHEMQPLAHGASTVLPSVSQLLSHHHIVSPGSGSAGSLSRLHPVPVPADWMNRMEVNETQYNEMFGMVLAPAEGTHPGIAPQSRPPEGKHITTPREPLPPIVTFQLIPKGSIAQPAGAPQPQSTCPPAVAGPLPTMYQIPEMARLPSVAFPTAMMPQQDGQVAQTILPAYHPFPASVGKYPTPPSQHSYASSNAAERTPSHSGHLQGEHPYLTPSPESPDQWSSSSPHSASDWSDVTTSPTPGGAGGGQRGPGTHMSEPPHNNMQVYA
For assay [6], the target named is Pro-neuregulin-1, membrane-bound isoform (Homo sapiens) (UniProt Q02297). The experiment in a line: small molecules binding neuregulin-1 protein – biochemical, small-molecule microarray, fluorescence 635/667, psychiatric disease protein project, primary screen (AID 1075).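 Further: score combines 667 nm spot fluorescence with signal to noise.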 To be noted: NRG1 binding, 635 nm fluorescence, higher = more signal.
Chain of Pro-neuregulin-1, membrane-bound isoform (Homo sapiens) (Q02297 whole entry, looked up, the tested form may be a part, canonical isoform): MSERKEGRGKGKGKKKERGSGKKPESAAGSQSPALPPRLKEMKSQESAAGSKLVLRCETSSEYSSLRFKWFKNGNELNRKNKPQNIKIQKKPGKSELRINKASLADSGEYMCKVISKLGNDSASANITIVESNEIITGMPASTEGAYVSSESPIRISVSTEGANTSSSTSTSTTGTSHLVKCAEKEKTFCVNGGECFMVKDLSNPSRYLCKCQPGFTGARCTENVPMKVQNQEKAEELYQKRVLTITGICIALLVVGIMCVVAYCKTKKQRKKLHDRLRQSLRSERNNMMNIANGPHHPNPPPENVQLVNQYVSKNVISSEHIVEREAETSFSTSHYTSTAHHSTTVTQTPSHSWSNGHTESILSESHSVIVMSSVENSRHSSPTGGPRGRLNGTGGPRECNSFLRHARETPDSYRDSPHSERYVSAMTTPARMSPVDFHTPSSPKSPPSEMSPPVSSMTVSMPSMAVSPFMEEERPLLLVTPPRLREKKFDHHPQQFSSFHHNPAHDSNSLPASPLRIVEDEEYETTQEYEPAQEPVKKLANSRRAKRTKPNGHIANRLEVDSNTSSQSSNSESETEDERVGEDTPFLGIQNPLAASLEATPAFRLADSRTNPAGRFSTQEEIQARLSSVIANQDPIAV
In assay [7] the test system is Neuregulin-1 EGF-like domain. The experiment in a line: small molecules binding NRG1 EGF domain – biochemical, small-molecule microarray, 635 nm fluorescence, primary screen (AID 1081).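 Further: binding of the protein to compounds printed on small-molecule microarray slides.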 To be noted: higher = more signal.
The nature of assay [8]: FRG1 expression reporter modulators in myotubes – cell-based, C2C12 myotubes, firefly/Renilla luciferase, luminescence, FRG1 inhibition for FSHD, primary screen (AID 1084). To be noted: FRG1 promoter luciferase, higher = more signal, called active from +8 up or from −8 down.
Assay [9] in a line: small molecules captured by biotinylated probe aFST – biochemical, small-molecule microarray, fluorescence 635/667, stem cell growth factor project, primary screen (AID 1086).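 Further: score merges 667 nm fluorescence with signal-to-noise of each printed compound spot.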 To be noted: higher = more signal.
Assay [10] is described as follows: binders of probe aHhip on microarray, primary screen, stem cell growth factor project, biochemical, small-molecule microarray, fluorescence 635/667 (AID 1087).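 Further: score merges spot fluorescence at 667nm with spot signal to noise ratio.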 To be noted: higher = more signal.
The test system of assay [11] is PRMT1 (protein arginine N-methyltransferase 1). As to the kind of experiment: small molecules binding arginine methyltransferase PRMT1 – biochemical, small-molecule microarray, 635 nm fluorescence, primary screen (AID 1088).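 Further: binding of Prmt1 protein to compounds spotted on small-molecule microarray slides.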 To be noted: higher = more signal.
Assay [12] in a line: growth effects on S. cerevisiae YJM789 – YJM789 clinical isolate, OD600, 24 h, basal, primary screen (AID 1089).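 Further: growth of clinical yeast isolate S. cerevisiae YJM 789 seeded 1000 cells per well; test concentration not given here.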 Particulars: higher = more signal, called active from +8 up or from −8 down.
A short description of assay [13]: S. pombe growth modifiers, basal conditions – strain 972, OD600, 24 h, no modulator, primary screen (AID 1090).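 Further: basal condition with compound alone and no growth modifier present; test concentration not given here.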 Particulars: S. pombe 972 growth, higher = more signal, called active from +8 up or from −8 down.
The nature of assay [14]: budding yeast growth modifiers under rapamycin – strain BY4716, OD600, 96 h, primary screen (AID 1091). Further: test concentration not given here. Particulars: S. cerevisiae BY4716 + rapamycin, higher = more signal, called active from +8 up or from −8 down.
For assay [15], the target named is Torsin-1A-interacting protein 2 (Homo sapiens) (UniProt Q8NFQ8). As to the kind of experiment: small molecules binding lysate-expressed LULL1 – cell lysate, human LULL1 lysate, 635/667 nm fluorescence, primary screen (AID 1092).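 Further: probe is lysate of COS7 cells overexpressing human LULL1; score merges per-feature 667 nm fluorescence with signal-to-noise.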 To be noted: small-molecule microarray, hLULL1 lysate binding, 635 nm fluorescence; higher = more signal.
Chain of Torsin-1A-interacting protein 2 (Homo sapiens) (Q8NFQ8 whole entry, looked up): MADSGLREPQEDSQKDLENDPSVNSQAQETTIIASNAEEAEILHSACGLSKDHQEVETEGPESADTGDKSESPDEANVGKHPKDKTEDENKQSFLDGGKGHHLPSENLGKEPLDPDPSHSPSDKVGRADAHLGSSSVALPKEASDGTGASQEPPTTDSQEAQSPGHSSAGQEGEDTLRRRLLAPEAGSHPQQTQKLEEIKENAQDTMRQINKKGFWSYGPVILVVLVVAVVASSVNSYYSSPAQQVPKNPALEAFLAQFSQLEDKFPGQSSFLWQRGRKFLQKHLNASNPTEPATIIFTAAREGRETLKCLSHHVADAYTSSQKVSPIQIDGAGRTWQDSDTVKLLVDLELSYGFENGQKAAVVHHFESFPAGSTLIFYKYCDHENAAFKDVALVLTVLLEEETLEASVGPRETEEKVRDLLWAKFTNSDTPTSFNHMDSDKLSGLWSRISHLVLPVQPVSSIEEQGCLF
Assay [16] in a line: optical density change of DRC41 E. coli – strain DRC41, OD650, 24 h, E. coli filamentation project, primary screen (AID 1093).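 Further: MC1000 strain lacking acrAB efflux and sulA so SOS filamentation is blocked; test concentration not given here.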 Particulars: E. coli DRC41 growth, higher = more signal, called active from +8 up or from −8 down.
Assay [17] can be described thus: probe aLefty2 binding to arrayed compounds – biochemical, biotinylated probe, 635/667 nm fluorescence, primary screen (AID 1094).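 Further: score merges spot fluorescence near 667 nm with spot signal-to-noise ratio.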 To be noted: small-molecule microarray, higher = more signal.
Assay [18] relates to Noggin (protein binding on small-molecule microarray). The experiment in a line: small molecules binding Noggin protein – biochemical, 635/667 nm fluorescence, primary screen (AID 1095).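 Further: score merges 667 nm feature fluorescence with signal to noise over triplicate slides.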 Particulars: 635 nm fluorescence, higher = more signal.
Assay [19] addresses Neurogenic locus notch homolog protein 3 (Homo sapiens) (UniProt Q9UM47). The experiment in a line: small molecules binding NOTCH3 protein – biochemical, 635/667 nm fluorescence, primary screen (AID 1096). Particulars: small-molecule microarray, 635 nm fluorescence, higher = more signal.
A short description of assay [20]: probe aEGFR binding to arrayed compounds – biochemical, biotinylated probe, 635/667 nm fluorescence, primary screen (AID 1097).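 Further: probe is a biotinylated anti-EGFR antibody binding compounds printed on slides; score combines fluorescence near 667 nm and signal to noise of each spot.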 To be noted: small-molecule microarray, higher = more signal.

Calls of active or inactive are those of the source.

Take `CCC(=O)[C@]12O[C@@]3([C@@H]4C(=O)OCC[C@@H]41)N(CC)C(C)=C(C(=O)OC)[C@@H](c1ccccc1)N3C2=O`: the composite z-score was 0.162 in assay [1]; -0.337 in [2]; -0.116 in assay [3]; 0.0911 in [4]; -0.925 in assay [5]; 0.0983 in assay [6]. The composite z-score in assay [7] was 0.966; in assay [9], -0.255; in [10], 0.176; in [11], -0.486; in [15] it was 0.155; in [17], -0.0928. Also, the composite z-score in assay [18] was 0.152; in assay [19], -0.37; in assay [20], -0.0818. Further, the z-score in assay [8] is -0.13 (inactive); in assay [12] it was -1.62 (inactive); in [13] it was -1.89 (inactive); in assay [14], -0.153 (inactive); in assay [16] it was 0.421 (inactive).

Consider `O=C/C=C/c1ccc(/C=C/c2ccccc2)cc1`, for which the composite z-score in assay [1] is 1.02; in [2] it was 0.107; in [3] it was -0.105; in assay [4], -0.324; in assay [5], -0.429; in assay [6], -0.422. The composite z-score was -0.34 in [7]; 0.204 in assay [9]; 0.154 in [10]; -0.742 in assay [11]; -0.917 in [15]; 0.0262 in [17]. Further, the composite z-score in assay [18] was -0.43; in assay [19], -1.2; in [20] it was -0.225. Further, the z-score in assay [8] was 3.71 (inactive); in assay [12], -2.92 (inactive); in assay [13], -19.7 (active); in assay [14], -1.59 (inactive); in assay [16] it was 1.51 (inactive).

Take `CO[C@H]1COC(=O)[C@H](C)COC(=O)[C@H](Cc2ccccc2)NC(=O)CC=C[C@H]1C`: the composite z-score is 0.34 in [1]; 0.355 in assay [2]; -0.167 in [3]; -0.106 in assay [4]; -0.889 in assay [5]; -0.339 in assay [6]. The composite z-score in assay [7] was -0.942; in assay [9], 0.0716; in [10] it was -0.455; in [11] it was -0.0111; in assay [15], -0.826; in [17], 0.0128. For the same molecule, the composite z-score in assay [18] is 0.952; in assay [19], -0.447; in [20], -0.139. Further, the z-score was -0.412 (inactive) in assay [8]; 0.43 (inactive) in assay [12]; -0.854 (inactive) in assay [13]; -0.798 (inactive) in assay [14]; 0.195 (inactive) in assay [16].

On to `CCOC(=O)C1=CCC(c2cccc3ccccc23)N(S(=O)(=O)c2ccc(C)cc2)C1` (stereo not given), for which the composite z-score was 0.609 in assay [1]; -0.0897 in assay [2]; 0.0346 in assay [3]; 0.323 in [4]; 1.46 in [5]; 1.21 in [6]. The composite z-score in assay [7] was 1.01; in assay [9], 0.95; in assay [10], -0.0237; in [11], 0.614; in assay [15] it was 1.64; in assay [17], 0.346. For the same molecule, the values for the composite z-score in [18], in assay [19] and in [20] were -0.375, 0.976 and 0.211, respectively. The z-score in assay [8] is -1.05 (inactive); in assay [12], -0.109 (inactive); in assay [13], 1.4 (inactive); in [14], 3.55 (inactive); in assay [16], -0.461 (inactive).

In the case of `C[C@H]1C2[C@H](Cc3ccccc3)NC(=O)[C@]23C(=O)N[C@H](Cc2ccccc2)C(=O)N[C@@H](Cc2ccccc2)C(=O)NC/C=C\C/C=C/C3[C@@H]2O[C@]12C` (stereo not given in full), the composite z-score in assay [1] is -0.446; in assay [2], 0.107; in assay [3], -0.147; in [4] it was 0.388; in assay [5], 0.155; in [6], -0.384. The composite z-score in assay [7] was -0.199; in [9], -0.137; in assay [10], 0.122; in assay [11], -0.0599; in [15], 0.168; in assay [17] it was -0.0882. Also, the composite z-score in assay [18] is -0.152; in assay [19], 0.367; in assay [20], -0.113. For the same molecule, the z-score is -0.293 (inactive) in assay [8]; -0.371 (inactive) in assay [12]; -0.246 (inactive) in assay [13]; -0.639 (inactive) in [14]; 1.25 (inactive) in [16].

The values above are taken from PubChem BioAssay.
